# Measurements reported in article PMC5540273 (PLoS ONE, 2017).
# “And” between values parts separate entries of the source, which are not always exact repeats. Equal entries are not always repeated. Where two headings read alike, the source gives them in different places.
# Assays:
# FAK = test system: T1, FAK; details: concentration: 1 μM, replicates: in singlicate; n = 1
# T1 construct: gene PTK2
# FER = details: n = 1
# FES = details: concentration: 1 μM, replicates: in singlicate; n = 1
# FGFR1 = details: concentration: 1 μM, replicates: in singlicate; n = 1
# FGFR2 = details: concentration: 1 μM, replicates: in singlicate; n = 1
# FGFR3 = details: n = 1
# FGFR4 = details: n = 1
# FGR = details: n = 1
# FLT1 = details: n = 1
# FLT3-autoinhibited = details: concentration: 1 μM, replicates: in singlicate; n = 1
# FLT3 = details: concentration: 1 μM, replicates: in singlicate; n = 1
# FLT4 = details: n = 1
# FRK = details: concentration: 1 μM, replicates: in singlicate; n = 1
# FYN = details: n = 1
# GAK = details: n = 1
# GCN2(Kin.Dom.2,S808G) = test system: T2, GCN2(Kin.Dom.2,S808G); details: n = 1
# T2 construct: gene EIF2AK4
# GRK1 = details: concentration: 1 μM, replicates: in singlicate; n = 1
# GRK2 = test system: T3, GRK2; details: concentration: 1 μM, replicates: in singlicate; n = 1
# T3 construct: gene ADRBK1
# GRK3 = test system: T4, GRK3; details: n = 1
# T4 construct: gene ADRBK2
# GRK4 = details: n = 1
# [1] = concentration: 1 μM, replicates: in singlicate
# [2] = concentration: 1 μM,replicates: in singlicate, 1 µM
# 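Note: KINOMEscan kinase panel screen.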
compound,measurement,setting,value
COc1ccccc1CNC(=O)c1cc(C(=O)c2ccccc2C)c[nH]1 [GSK364507],%Inh,FAK,0%
same,%Inh,FER; [1],8%
same,%Inh,FES,0%
same,%Inh,FGFR1,0%
same,%Inh,FGFR2,16%
same,%Inh,FGFR3; [1],4%
same,%Inh,FGFR4; [1],11%
same,%Inh,FGR; [1],23%
same,%Inh,FLT1; [1],18%
same,%Inh,FLT3-autoinhibited,0%
same,%Inh,FLT3,0%
same,%Inh,FLT4; [1],5%
same,%Inh,FRK,0%
same,%Inh,FYN; [1],42%
same,%Inh,GAK; [1],15%
same,%Inh,"GCN2(Kin.Dom.2,S808G); [1]",9%
same,%Inh,GRK1,0%
same,%Inh,GRK2,0%
same,%Inh,GRK3; [1],37%
same,%Inh,GRK4; [1],0%
Clc1cc(Cl)cc(Nc2ccnc(Nc3cc(Cl)cc(Cl)c3)n2)c1 [GSK175726],%Inh,FAK,0%
same,%Inh,FER; [1],13%
same,%Inh,FES,9%
same,%Inh,FGFR1,0%
same,%Inh,FGFR2,50%
same,%Inh,FGFR3; [1],22%
same,%Inh,FGFR4; [1],6%
same,%Inh,FGR; [1],46%
same,%Inh,FLT1; [1],16%
same,%Inh,FLT3-autoinhibited,0%
same,%Inh,FLT3,0%
same,%Inh,FLT4; [1],0%
same,%Inh,FRK,45%
same,%Inh,FYN; [1],8%
same,%Inh,GAK; [1],30%
same,%Inh,"GCN2(Kin.Dom.2,S808G); [1]",0%
same,%Inh,GRK1,100%
same,%Inh,GRK2,0%
same,%Inh,GRK3; [1],7%
same,%Inh,GRK4; [1],0%
Cc1ccc(NC(=O)Nc2cc(C(C)(C)C)nn2-c2ccccc2)cc1 [GSK1014915],%Inh,FAK,0%
same,%Inh,FER; [1],20%
same,%Inh,FES,0%
same,%Inh,FGFR1,6%
same,%Inh,FGFR2,25%
same,%Inh,FGFR3; [1],16%
same,%Inh,FGFR4; [1],15%
same,%Inh,FGR; [1],18%
same,%Inh,FLT1; [1],33%
same,%Inh,FLT3-autoinhibited,38%
same,%Inh,FLT3,98.6%
same,%Inh,FLT4; [1],15%
same,%Inh,FRK,22%
same,%Inh,FYN; [1],4%
same,%Inh,GAK; [1],11%
same,%Inh,"GCN2(Kin.Dom.2,S808G); [1]",9%
same,%Inh,GRK1,9%
same,%Inh,GRK2,0%
same,%Inh,GRK3; [1],92.4%
same,%Inh,GRK4; [1],7%
CN(C)CCN(C)C(=O)c1cc(-c2ccncc2)c(-c2ccc(Cl)c(O)c2)o1.Cl.Cl [SB-710397],%Inh,FAK,0%
same,%Inh,FER; [1],0%
same,%Inh,FES,0%
same,%Inh,FGFR1,0%
same,%Inh,FGFR2,0%
same,%Inh,FGFR3; [1],5%
same,%Inh,FGFR4; [1],0%
same,%Inh,FGR; [1],16%
same,%Inh,FLT1; [1],43%
same,%Inh,FLT3-autoinhibited,0%
same,%Inh,FLT3,0%
same,%Inh,FLT4; [1],7%
same,%Inh,FRK,43%
same,%Inh,FYN; [1],0%
same,%Inh,GAK; [1],29%
same,%Inh,"GCN2(Kin.Dom.2,S808G); [1]",0%
same,%Inh,GRK1,4%
same,%Inh,GRK2,0%
same,%Inh,GRK3; [1],54%
same,%Inh,GRK4; [1],0%
O=S(=O)(c1ccc(-c2ccnc3[nH]ccc23)cc1)N1CCCC1 [GSK846226],%Inh,FAK,0%
same,%Inh,FER; [1],12%
same,%Inh,FES,0%
same,%Inh,FGFR1,0%
same,%Inh,FGFR2,0%
same,%Inh,FGFR3; [1],12%
same,%Inh,FGFR4; [1],2%
same,%Inh,FGR; [1],16%
same,%Inh,FLT1; [1],22%
same,%Inh,FLT3-autoinhibited,8%
same,%Inh,FLT3,0%
same,%Inh,FLT4; [1],0%
same,%Inh,FRK,0%
same,%Inh,FYN; [1],25%
same,%Inh,GAK; [1],28%
same,%Inh,"GCN2(Kin.Dom.2,S808G); [1]",0%
same,%Inh,GRK1,0%
same,%Inh,GRK2,0%
same,%Inh,GRK3; [1],0%
same,%Inh,GRK4; [1],0%
Cn1ccc2ncnc(Oc3ccc(Nc4nc5ccccc5[nH]4)cc3)c21,%Inh,FAK,0%
same,%Inh,FER; [1],0%
same,%Inh,FES,0%
same,%Inh,FGFR1,3%
same,%Inh,FGFR2,0%
same,%Inh,FGFR3; [1],0%
same,%Inh,FGFR4; [1],0%
same,%Inh,FGR; [1],9%
same,%Inh,FLT1; [1],0%
same,%Inh,FLT3-autoinhibited,0%
same,%Inh,FLT3,0%
same,%Inh,FLT4; [1],0%
same,%Inh,FRK,0%
same,%Inh,FYN; [1],0%
same,%Inh,GAK; [1],0%
same,%Inh,"GCN2(Kin.Dom.2,S808G); [1]",0%
same,%Inh,GRK1,4%
same,%Inh,GRK2,0%
same,%Inh,GRK3; [1],0%
same,%Inh,GRK4; [1],9%
NC(=O)c1nnc2ccccc2c1N,%Inh,FAK,12%
same,%Inh,FER; [1],0%
same,%Inh,FES,4%
same,%Inh,FGFR1,41%
same,%Inh,FGFR2,7%
same,%Inh,FGFR3; [1],90%
same,%Inh,FGFR4; [1],0%
same,%Inh,FGR; [1],21%
same,%Inh,FLT1; [1],7%
same,%Inh,FLT3-autoinhibited,16%
same,%Inh,FLT3,15%
same,%Inh,FLT4; [1],5%
same,%Inh,FRK,0%
same,%Inh,FYN; [1],0%
same,%Inh,GAK; [1],24%
same,%Inh,"GCN2(Kin.Dom.2,S808G); [1]",13%
same,%Inh,GRK1,12%
same,%Inh,GRK2,67%
same,%Inh,GRK3; [1],13%
same,%Inh,GRK4; [1],28%
Cn1cncc1-c1ccc2ncnc(Nc3ccc(OCc4ccccc4)cc3)c2c1 [GW320571],%Inh,FAK,0%
same,%Inh,FER; [1],25%
same,%Inh,FES,0%
same,%Inh,FGFR1,2%
same,%Inh,FGFR2,13%
same,%Inh,FGFR3; [1],31%
same,%Inh,FGFR4; [1],14%
same,%Inh,FGR; [1],15%
same,%Inh,FLT1; [1],27%
same,%Inh,FLT3-autoinhibited,0%
same,%Inh,FLT3,62%
same,%Inh,FLT4; [1],6%
same,%Inh,FRK,8%
same,%Inh,FYN; [1],12%
same,%Inh,GAK; [1],0%
same,%Inh,"GCN2(Kin.Dom.2,S808G); [1]",0%
same,%Inh,GRK1,8%
same,%Inh,GRK2,7%
same,%Inh,GRK3; [1],0%
same,%Inh,GRK4; [1],0%
Cc1csc(-c2nc(Nc3ccncc3)c3ccccc3n2)n1 [GW869640],%Inh,FAK,3%
same,%Inh,FER; [1],7%
same,%Inh,FES,10%
same,%Inh,FGFR1,17%
same,%Inh,FGFR2,6%
same,%Inh,FGFR3; [1],6%
same,%Inh,FGFR4; [1],16%
same,%Inh,FGR; [1],7%
same,%Inh,FLT1; [1],19%
same,%Inh,FLT3-autoinhibited,26%
same,%Inh,FLT3,39%
same,%Inh,FLT4; [1],6%
same,%Inh,FRK,4%
same,%Inh,FYN; [1],24%
same,%Inh,GAK; [1],21%
same,%Inh,"GCN2(Kin.Dom.2,S808G); [1]",13%
same,%Inh,GRK1,27%
same,%Inh,GRK2,0%
same,%Inh,GRK3; [1],0%
same,%Inh,GRK4; [1],29%
O=C(Nc1ccc2c(c1)OCO2)NC1CCN(c2ccnc(Nc3ccc(F)cc3)n2)C1 (stereo not shown) [GSK1379724],%Inh,FAK,0%
same,%Inh,FER; [1],7%
same,%Inh,FES,15%
same,%Inh,FGFR1,0%
same,%Inh,FGFR2,0%
same,%Inh,FGFR3; [1],7%
same,%Inh,FGFR4; [1],7%
same,%Inh,FGR; [1],11%
same,%Inh,FLT1; [1],19%
same,%Inh,FLT3-autoinhibited,0%
same,%Inh,FLT3,0%
same,%Inh,FLT4; [1],0%
same,%Inh,FRK,11%
same,%Inh,FYN; [1],9%
same,%Inh,GAK; [1],0%
same,%Inh,"GCN2(Kin.Dom.2,S808G); [1]",6%
same,%Inh,GRK1,0%
same,%Inh,GRK2,0%
same,%Inh,GRK3; [1],93.7%
same,%Inh,GRK4; [1],0%
Fc1cc(Cl)ccc1Nc1ccnc2cc(I)ccc12 [GW551191],%Inh,FAK,0%
same,%Inh,FER; [1],0%
same,%Inh,FES,0%
same,%Inh,FGFR1,8%
same,%Inh,FGFR2,18%
same,%Inh,FGFR3; [1],0%
same,%Inh,FGFR4; [1],5%
same,%Inh,FGR; [1],30%
same,%Inh,FLT1; [1],30%
same,%Inh,FLT3-autoinhibited,0%
same,%Inh,FLT3,0%
same,%Inh,FLT4; [1],3%
same,%Inh,FRK,20%
same,%Inh,FYN; [1],25%
same,%Inh,GAK; [1],82%
same,%Inh,"GCN2(Kin.Dom.2,S808G); [1]",5%
same,%Inh,GRK1,0%
same,%Inh,GRK2,0%
same,%Inh,GRK3; [1],32%
same,%Inh,GRK4; [1],4%
CSc1nn2c(=O)cc(N3CCOCC3)nc2n1Cc1cccc(C(F)(F)F)c1C [GSK2363608],%Inh,FAK,0%
same,%Inh,FER; [2],25% and 1%
same,%Inh,FES,0%
same,%Inh,FGFR1,0%
same,%Inh,FGFR2,0%
same,%Inh,FGFR3; [2],17% and 4%
same,%Inh,FGFR4; [2],5% and 14%
same,%Inh,FGR; [2],31% and 32%
same,%Inh,FLT1; [2],26% and 10%
same,%Inh,FLT3-autoinhibited,0%
same,%Inh,FLT3,0%
same,%Inh,FLT4; [2],18% and 0%
same,%Inh,FRK,0%
same,%Inh,FYN; [2],46% and 15%
same,%Inh,GAK; [2],100% and 0%
same,%Inh,"GCN2(Kin.Dom.2,S808G); [2]",0% and 3%
same,%Inh,GRK1,0%
same,%Inh,GRK2,0%
same,%Inh,GRK3; [2],0% and 20%
same,%Inh,GRK4; [2],0% and 8%
Cc1cccc(-c2cc(Nc3ccncc3)c3ccccc3n2)n1 [GSK223675],%Inh,FAK,0%
same,%Inh,FER; [1],0%
same,%Inh,FES,0%
same,%Inh,FGFR1,0%
same,%Inh,FGFR2,0%
same,%Inh,FGFR3; [1],12%
same,%Inh,FGFR4; [1],0%
same,%Inh,FGR; [1],7%
same,%Inh,FLT1; [1],13%
same,%Inh,FLT3-autoinhibited,7%
same,%Inh,FLT3,0%
same,%Inh,FLT4; [1],0%
same,%Inh,FRK,0%
same,%Inh,FYN; [1],40%
same,%Inh,GAK; [1],0%
same,%Inh,"GCN2(Kin.Dom.2,S808G); [1]",0%
same,%Inh,GRK1,0%
same,%Inh,GRK2,0%
same,%Inh,GRK3; [1],0%
same,%Inh,GRK4; [1],0%
Cl.c1ccc(-c2n[nH]cc2-c2ccnc(-c3ccc(CN4CCOCC4)cc3)c2)nc1 [GW776245],%Inh,FAK,31%
same,%Inh,FER; [1],3%
same,%Inh,FES,3%
same,%Inh,FGFR1,0%
same,%Inh,FGFR2,15%
same,%Inh,FGFR3; [1],20%
same,%Inh,FGFR4; [1],1%
same,%Inh,FGR; [1],22%
same,%Inh,FLT1; [1],26%
same,%Inh,FLT3-autoinhibited,0%
same,%Inh,FLT3,0%
same,%Inh,FLT4; [1],14%
same,%Inh,FRK,0%
same,%Inh,FYN; [1],0%
same,%Inh,GAK; [1],46%
same,%Inh,"GCN2(Kin.Dom.2,S808G); [1]",0%
same,%Inh,GRK1,37%
same,%Inh,GRK2,0%
same,%Inh,GRK3; [1],0%
same,%Inh,GRK4; [1],31%
